The record followed here is PubChem BioAssay.

Assay [1] can be described thus: anti-His antibody binders, primary screen, artefact control for SMM control protein annotation, biochemical, small-molecule microarray, 635 nm fluorescence (AID 1128).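 Further: score merges feature fluorescence with signal-to-noise for each printed compound spot.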 The conditions noted are these: anti-His Alexa647 antibody binding, higher = more signal.
Assay [2] relates to Human papillomavirus type 1a E7 protein (residues 1-88). The assay can be described thus: HPV1a E7 small-molecule binders, primary screen, biochemical, small-molecule microarray, residues 1-88, 635 nm (AID 1129). As to conditions: small-molecule microarray binding, fluorescence 635 nm; higher = more signal.
The target of assay [3] is Focal adhesion kinase 1 (Homo sapiens) (UniProt Q05397). Description: small-molecule microarray binders of FAK, primary screen, biochemical, 635/667 nm fluorescence, BSA, DTT (AID 1130).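 Further: composite of spot emission at 667 nm and signal to noise over triplicate slides.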 The conditions noted are these: PTK2 binding, 635 nm fluorescence, higher = more signal.
In assay [4] the test system is Fibrinogen (Alexa647-labelled). The assay can be described thus: fibrinogen binders on compound microarrays, profiling panel, artefact control for SMM control-protein annotation, biochemical, small-molecule microarray, 635/667 nm fluorescence (AID 1131).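 Further: z-score merges 667 nm fluorescence with per-spot signal-to-noise over triplicate slides.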 As to conditions: fibrinogen-A647 binding fluorescence, higher = more signal.
Assay [5] deals with Follistatin (Homo sapiens) (UniProt P19883). Description: follistatin binders on small-molecule microarrays, primary screen, biochemical, small-molecule microarray, 635/667 nm fluorescence (AID 1132). As to conditions: FST binding, 635 nm fluorescence, higher = more signal.
Assay [6] has as its target Fibroblast growth factor 2 (Homo sapiens) (UniProt P09038). The assay can be described thus: FGF2 binders on small-molecule microarrays, primary screen, biochemical, small-molecule microarray, 635/667 nm fluorescence (AID 1133). As to conditions: small-molecule microarray binding, FGF2, fluorescence 635/667; higher = more signal.
The nature of assay [7]: mitochondrial membrane potential change in A549 cells, profiling panel, cell-based, JC-1 fluorescence, basal, 24 h, 100 nL (AID 1138).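 Further: A549 lung adenocarcinoma cells under basal conditions with no added stimulus; test concentration not given here.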 As to conditions: higher = more signal.
Another assay deals with Lefty1. Description: Lefty1 binders on small-molecule microarrays, primary screen, biochemical, small-molecule microarray, 635/667 nm fluorescence (AID 1139). The conditions noted are these: small-molecule microarray binding, fluorescence 635/667; higher = more signal.
The test system of assay [8] is wheat germ agglutinin (Triticum aestivum), Alexa647-labelled. The assay can be described thus: wheat germ agglutinin binders on compound microarrays, profiling panel, artefact control for SMM control-protein annotation, biochemical, small-molecule microarray, 635/667 nm fluorescence (AID 1140).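 Further: score merges 667 nm feature emission with signal to noise over triplicate slides.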 As to conditions: WGA-A647 binding, 635 nm fluorescence, higher = more signal.

Assay [9] has as its target Luciferin 4-monooxygenase (Photinus pyralis) (UniProt P08659). The assay can be described thus: firefly luciferase enzyme inhibitors, primary screen, biochemical, luminescence, purified enzyme, 2006 set (AID 1141).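 Further: cell-free assay with purified firefly luciferase at 100 ng per well in PBS; test concentration not given here.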 The conditions noted are these: SteadyGlo luminescence, 30 min, higher = more signal, called active from +8 up or from −8 down.
Assay [10] concerns Wnt5a (protein binding on small-molecule microarray). The assay can be described thus: Wnt5a binders on small-molecule microarray, primary screen, biophysical, 635/667 nm fluorescence (AID 1142).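 Further: fluorescence read at 667 nm with signal to noise per printed feature.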 As to conditions: 635 nm fluorescence, higher = more signal.
A short description of assay [11]: cell viability in Huh7 cells, primary screen, cytotoxicity control for HCV replication inhibitor project, CellTiter-Glo luminescence, basal, 48 h (AID 1143).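 Further: Huh7 hepatoma cells carrying a hepatitis C replication reporter with no stimulus; test concentration not given here.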 As to conditions: Huh7 HCV replicon, higher = more signal, called active from +8 up or from −8 down. For orientation: ATP-based viability assays read luminescence as a measure of living cells.
The nature of assay [12]: P. aeruginosa biofilm formation inhibitors, primary screen, PAO1 strain, BacTiter-Glo luminescence, LB-PBS (AID 1144). As to conditions: 12 h, higher = more signal.
Assay [13] is described as follows: CREB reporter modulators without forskolin, primary screen, cell-based, PC12, CRE-LacZ reporter, unstimulated (AID 1145). The conditions noted are these: no forskolin, luminescence, 4.5 h, higher = more signal, called active from +8 up or from −8 down.
Assay [14] is described as follows: CREB reporter modulators under forskolin, primary screen, cell-based, PC12, CRE-LacZ reporter, forskolin-stimulated (AID 1146).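 Further: PC12 cells with 6xCRE LacZ reporter stimulated by forskolin 10 µM; beta-galactosidase reporter signal reflecting CREB driven transcription.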 As to conditions: luminescence, 4.5 h, higher = more signal, called active from +8 up or from −8 down.
For assay [15], the target named is Streptavidin (Streptomyces avidinii) (UniProt P22629). Description: streptavidin binders on small-molecule microarray, primary screen, artefact control for SMM compound annotation, biophysical, 635/667 nm fluorescence (AID 1147).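 Further: signal reflects streptavidin binding to arrayed compounds as a control protein.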 The conditions noted are these: streptavidin binding, higher = more signal.
Assay [16] is described as follows: small-molecule binders of probe aInhba, primary screen, biochemical, small-molecule microarray, 635/667 nm fluorescence (AID 1148).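 Further: score merges 667nm spot fluorescence with signal-to-noise for antibody binding to printed compounds.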 As to conditions: higher = more signal.
The target in assay [17] is Torsin-1A (Homo sapiens) (UniProt O14656). Description: torsin A binders from cell lysate, primary screen, small-molecule microarray, wild-type, 635/667 nm (AID 1149). The conditions noted are these: COS7 hTOR1A-WT lysate, 635 nm fluorescence, higher = more signal.
For assay [18] the target is unchanged. The assay can be described thus: small-molecule binders of mutant TOR1A in lysate, primary screen, cell lysate, small-molecule microarray, COS7 lysate, 635/667 nm fluorescence (AID 1150).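 Further: score pools 667 nm emission and signal to noise measuring lysate protein binding.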 As to conditions: COS7 hTOR1A mutant lysate, 635 nm fluorescence, higher = more signal.
Assay [19] concerns Sonic hedgehog protein (Shh). Description: small-molecule binders of Shh protein, primary screen, biochemical, small-molecule microarray, 635/667 nm fluorescence (AID 1151).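 Further: Shh protein binding to compounds spotted on small-molecule microarray slides; score combines spot fluorescence intensity with signal-to-noise across triplicate slides.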 As to conditions: small-molecule microarray binding, 635 nm fluorescence; higher = more signal.

Active and inactive are the calls of the source. Unless noted, how the calls were made is not given here.

Fibroblast growth factor 2 (Homo sapiens), sequence (P09038 whole entry, looked up): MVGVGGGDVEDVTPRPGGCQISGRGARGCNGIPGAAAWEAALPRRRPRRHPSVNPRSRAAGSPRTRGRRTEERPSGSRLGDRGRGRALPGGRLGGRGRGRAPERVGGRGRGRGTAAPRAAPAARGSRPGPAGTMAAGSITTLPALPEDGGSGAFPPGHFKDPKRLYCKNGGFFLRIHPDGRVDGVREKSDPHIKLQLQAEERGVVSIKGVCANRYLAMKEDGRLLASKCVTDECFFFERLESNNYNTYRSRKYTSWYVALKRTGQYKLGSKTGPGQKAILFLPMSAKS
Focal adhesion kinase 1 (Homo sapiens), sequence (Q05397 whole entry, looked up): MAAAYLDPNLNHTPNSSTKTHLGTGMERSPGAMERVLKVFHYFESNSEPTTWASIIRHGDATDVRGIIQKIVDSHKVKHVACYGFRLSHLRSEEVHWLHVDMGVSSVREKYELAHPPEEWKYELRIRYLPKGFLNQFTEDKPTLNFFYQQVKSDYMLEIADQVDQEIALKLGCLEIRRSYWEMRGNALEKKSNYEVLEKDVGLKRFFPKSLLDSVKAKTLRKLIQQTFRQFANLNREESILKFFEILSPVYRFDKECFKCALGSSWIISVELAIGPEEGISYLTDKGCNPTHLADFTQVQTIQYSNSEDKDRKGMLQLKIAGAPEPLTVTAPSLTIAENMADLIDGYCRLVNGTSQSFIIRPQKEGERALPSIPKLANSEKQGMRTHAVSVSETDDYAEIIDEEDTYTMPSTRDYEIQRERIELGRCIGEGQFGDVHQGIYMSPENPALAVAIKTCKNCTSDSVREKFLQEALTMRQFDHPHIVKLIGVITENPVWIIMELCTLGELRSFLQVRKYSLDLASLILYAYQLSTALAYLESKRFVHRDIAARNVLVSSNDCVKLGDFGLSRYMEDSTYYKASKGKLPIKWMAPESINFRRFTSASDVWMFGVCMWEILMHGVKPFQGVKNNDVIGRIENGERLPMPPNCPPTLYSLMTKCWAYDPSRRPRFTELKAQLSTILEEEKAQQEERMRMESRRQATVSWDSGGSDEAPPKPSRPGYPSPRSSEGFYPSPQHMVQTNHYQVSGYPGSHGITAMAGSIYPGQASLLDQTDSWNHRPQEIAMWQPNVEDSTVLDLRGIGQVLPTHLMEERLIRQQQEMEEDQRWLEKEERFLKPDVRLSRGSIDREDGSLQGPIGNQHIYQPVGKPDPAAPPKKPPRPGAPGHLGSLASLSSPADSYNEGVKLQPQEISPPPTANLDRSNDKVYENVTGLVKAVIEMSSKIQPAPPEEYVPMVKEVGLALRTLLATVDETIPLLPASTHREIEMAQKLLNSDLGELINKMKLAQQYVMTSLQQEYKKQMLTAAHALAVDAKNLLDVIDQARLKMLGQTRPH
Torsin-1A (Homo sapiens), sequence (O14656 whole entry, looked up): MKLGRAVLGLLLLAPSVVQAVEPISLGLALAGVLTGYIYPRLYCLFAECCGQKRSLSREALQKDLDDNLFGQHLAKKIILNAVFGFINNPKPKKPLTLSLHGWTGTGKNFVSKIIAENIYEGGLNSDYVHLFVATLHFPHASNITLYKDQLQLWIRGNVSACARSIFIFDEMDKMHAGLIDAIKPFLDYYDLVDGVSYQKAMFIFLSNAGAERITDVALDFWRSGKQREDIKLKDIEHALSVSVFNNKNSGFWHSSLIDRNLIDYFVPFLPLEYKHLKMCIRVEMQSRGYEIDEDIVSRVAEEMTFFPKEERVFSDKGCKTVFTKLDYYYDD
Streptavidin (Streptomyces avidinii), sequence (P22629 whole entry, looked up): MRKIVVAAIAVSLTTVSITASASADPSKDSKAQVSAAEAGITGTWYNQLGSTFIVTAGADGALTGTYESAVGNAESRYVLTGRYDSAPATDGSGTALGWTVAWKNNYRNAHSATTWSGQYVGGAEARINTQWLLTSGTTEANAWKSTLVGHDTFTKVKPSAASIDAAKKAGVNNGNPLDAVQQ
Luciferin 4-monooxygenase (Photinus pyralis), sequence (P08659 whole entry, looked up): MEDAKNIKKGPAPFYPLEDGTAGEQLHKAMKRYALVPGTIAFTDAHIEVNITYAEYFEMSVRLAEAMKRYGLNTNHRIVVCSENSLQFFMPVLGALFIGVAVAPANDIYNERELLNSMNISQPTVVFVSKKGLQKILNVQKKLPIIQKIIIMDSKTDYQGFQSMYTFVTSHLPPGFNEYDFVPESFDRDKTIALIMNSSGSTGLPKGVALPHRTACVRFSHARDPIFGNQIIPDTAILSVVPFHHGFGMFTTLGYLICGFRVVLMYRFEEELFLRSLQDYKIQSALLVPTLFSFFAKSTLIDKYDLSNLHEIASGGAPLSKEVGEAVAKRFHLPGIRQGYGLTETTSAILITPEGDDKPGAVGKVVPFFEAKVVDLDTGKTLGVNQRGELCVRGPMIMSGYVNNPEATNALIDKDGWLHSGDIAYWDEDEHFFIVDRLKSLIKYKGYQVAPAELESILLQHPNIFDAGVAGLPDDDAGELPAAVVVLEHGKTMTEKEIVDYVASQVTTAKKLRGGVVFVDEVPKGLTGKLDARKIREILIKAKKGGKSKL
Follistatin (Homo sapiens), sequence (P19883 whole entry, looked up): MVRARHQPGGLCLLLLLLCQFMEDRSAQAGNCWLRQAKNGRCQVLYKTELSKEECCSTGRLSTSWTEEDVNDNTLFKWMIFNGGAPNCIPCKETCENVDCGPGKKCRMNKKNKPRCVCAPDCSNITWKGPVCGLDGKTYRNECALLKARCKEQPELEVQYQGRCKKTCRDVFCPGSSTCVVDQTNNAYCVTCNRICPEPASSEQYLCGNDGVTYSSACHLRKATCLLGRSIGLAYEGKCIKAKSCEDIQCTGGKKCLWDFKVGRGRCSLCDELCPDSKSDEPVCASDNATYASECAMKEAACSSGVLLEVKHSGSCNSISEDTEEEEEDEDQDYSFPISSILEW

With `CC(C)[Si](C#CCCCC#N)(Oc1ccccc1Br)C(C)C`, the composite z-score amounted to 0.259 in assay [1]; 0.725 in [2]; 0.3 in assay [3]; 0.709 in assay [4]; 0.269 in assay [5]; 0.223 in [6]. The composite z-score in the assay with Lefty1 was 0.55; in assay [8], 0.327; in assay [10] it was 0.0696; in assay [15], 0.525; in [16], -0.15; with Torsin-1A (Homo sapiens) [17], 0.42. The composite z-score in the assay with Torsin-1A (Homo sapiens) [18] is 0.222; in [19] it was 0.544. In addition, the z-score was -0.0477 in assay [7]; -0.277 (inactive) in assay [9]; -0.0761 (inactive) in assay [11]; 0.0648 (inactive) in assay [12]; -0.519 (inactive) in assay [13]; -0.0887 (inactive) in assay [14].

`C=CC[C@]12N=C(c3ccc(OCCCO)cc3)O[C@H]1c1ccccc1N(CCS(=O)(=O)c1ccccc1)C2=O`: the composite z-score turned out to be 1.66 in assay [1]; 1.23 in assay [2]; 0.472 in [3]; 0.971 in assay [4]; 1.15 in assay [5]; 1.38 in [6]. The composite z-score in the assay on Lefty1 is 1.05; in [8] it was 0.97; in assay [10], 0.382; in assay [15], 1.07; in [16] it was -0.101; in the assay with Torsin-1A (Homo sapiens) [17], 0.695. For the same compound, the composite z-score amounted to 0.79 with Torsin-1A (Homo sapiens) [18] and 1.39 in assay [19]. For the same compound, the z-score in assay [7] is 0.337; in [9] it was -12.4 (active); in assay [11], -3.24 (inactive); in assay [12], -0.438 (inactive); in [13], -1.04 (inactive); in [14], -1.87 (inactive).

With `[N-]=[N+]=NCc1ccccc1[C@@H]1OC(c2ccc(OCCCO)cc2)=N[C@]1(CCS(=O)(=O)c1ccccc1)C(N)=O`, the composite z-score in assay [1] is 3.49; in assay [2], 1.27; in assay [3], 1.21; in assay [4], 0.973; in assay [5], 1.44; in assay [6] it was 1.83. In addition, the composite z-score with Lefty1 was found to be 0.616; in assay [8], 1.09; in [10], 1.2; in [15], 0.982; in [16] it was 0.393; with Torsin-1A (Homo sapiens) [17] it was 1.41. The composite z-score in the assay with Torsin-1A (Homo sapiens) [18] came out at 1.26; in assay [19], 0.99. Also, the z-score in [7] is -0.528; in assay [9], -2.98 (inactive); in [11], -0.369 (inactive); in assay [12] it was 1.47 (inactive); in [13], -0.128 (inactive); in assay [14], -0.785 (inactive).

Consider `[N-]=[N+]=Nc1ccccc1C[C@]1(C(=O)NCC(O)CO)N=C(c2ccc(OCCCO)cc2)O[C@H]1c1ccccc1` (stereo not given in full), for which the composite z-score was 1.91 in assay [1]; 1.03 in assay [2]; 0.0141 in [3]; 0.942 in assay [4]; 0.497 in assay [5]; -0.839 in assay [6]. The composite z-score in the assay with Lefty1 was -0.492; in [8], 0.606; in [10], -0.541; in assay [15] it was 0.204; in assay [16], 0.0134; with Torsin-1A (Homo sapiens) [17], -0.268. In addition, the figures for the composite z-score (with Torsin-1A (Homo sapiens) [18]; in assay [19]) were 0.089 and -1.61, respectively. The z-score in assay [7] is 0.0609; in [9] it was -1.78 (inactive); in assay [11], -3.23 (inactive); in assay [12], 0.382 (inactive); in assay [13], 1.19 (inactive); in assay [14] it was -1.55 (inactive).

For `C[C@H]1C2[C@H](Cc3ccccc3)NC(=O)[C@]23C(=O)NCC(=O)N2CCC[C@H]2C(=O)NC/C=C/CCC/C=C/C3[C@@H]2O[C@]12C` (stereo not given in full), the composite z-score is 0.295 in assay [1]; -1.28 in assay [2]; -0.502 in assay [3]; -0.489 in assay [4]; -0.0491 in assay [5]; -0.0881 in assay [6]. Further, the composite z-score is -0.0374 in the assay on Lefty1; -0.704 in assay [8]; -0.376 in [10]; -1.3 in [15]; -0.179 in assay [16]; -0.793 with Torsin-1A (Homo sapiens) [17]. Further, the figures for the composite z-score (with Torsin-1A (Homo sapiens) [18]; in [19]) were -0.333 and 0.468, respectively. Besides, the z-score in [7] was -0.979; in assay [9], -0.44 (inactive); in assay [11], -1.02 (inactive); in assay [12], 0.785 (inactive); in [13], 1.32 (inactive); in assay [14], -1.25 (inactive).

For the compound `C=C(CCCC)/C(=C/C[C@H](OC(=O)c1ccncc1)c1ccc(OCCO)cc1)c1cc(C(=O)OC)ccc1OC`, the composite z-score in [1] is 1.07; in [2], 1.18; in [3], 0.525; in assay [4] it was 0.438; in assay [5], -0.0021; in [6] it was 0.0508. In addition, the composite z-score with Lefty1 turned out to be 0.394; in [8], 0.704; in assay [10], 0.355; in [15], 0.0399; in assay [16] it was 0.0104; in the assay with Torsin-1A (Homo sapiens) [17], 0.404. Besides, the composite z-score with Torsin-1A (Homo sapiens) [18] is 0.102; in [19], 1.96. Besides, the z-score in [7] was 0.313; in assay [9], -0.723 (inactive); in [11] it was -4.81 (inactive); in assay [12] it was 0.282 (inactive); in assay [13] it was 5.11 (inactive); in assay [14] it was -0.366 (inactive).
